Assay [1] addresses Peroxisome proliferator-activated receptor gamma (Homo sapiens) (UniProt P37231). The experiment in a line: OT_PPARg_PPARgSRC1_1440: Odyssey Thera (OT) 24-hour Protein-Complementation Assay for Peroxisome Proliferator-activated Receptor Gamma/ SRC-1 Co-activator (AID 2283388; active = hit-call score of the fitted dose curve at least 0.9, where 1 is the maximum). In a few lines: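 HEK293T transiently transfected with PPARg/SRC-1 split-Venus YFP fusions 48 h before dosing, then treated 24 h at 37C. Fixed cells imaged; nuclear/cytoplasmic 488 nm fluorescence ratio, gain of signal versus DMSO.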

Assay [2] can be described thus: CEETOX_H295R_11DCORT: CeeTox H295R High-throughput Steroidogenesis Assay for 11-Deoxycortisol (11DCORT) (AID 2283432).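 As to AC50: 11-deoxycortisol secreted into the medium measured by LC-MS/MS.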 The conditions noted are these: actives raise or lower the signal. In a few lines: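 H295R cells; 10 uM forskolin prestim 48 h; compound in 0.1% DMSO 48 h; media extracted with MTBE; 11-deoxycortisol by LC-MS/MS, 7-point standard curve; gain/loss vs DMSO baseline; viability by MTT in same wells.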

Assay [3] in a line: CEETOX_H295R_OHPREG: CeeTox H295R High-throughput Steroidogenesis Assay for OH-Pregnenolone (OHPREG) (AID 2283434). The conditions noted are these: actives raise or lower the signal. The gist of the method:
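Readout: HPLC-MS/MS of 17alpha-hydroxypregnenolone in medium after 48 h chemical exposure of H295R cells pretreated with forskolin. Values fitted bidirectionally relative to DMSO; chemicals reducing viability to 20–70% were retested after 10-fold dilution.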

The nature of assay [4]: CEETOX_H295R_OHPROG: CeeTox H295R High-throughput Steroidogenesis Assay for OH-Progesterone (OHPROG) (AID 2283435).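 As to AC50: 17alpha-hydroxyprogesterone secreted into medium measured by HPLC-MS/MS.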 The following applies: actives raise or lower the signal. In a few lines:
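Medium steroid levels read by LC-MS/MS after 48 h chemical treatment (0.1% DMSO) of human adrenal H295R cells that had been forskolin-primed (10 uM, 48 h). Gain or loss fitted against DMSO; MTT cytotoxicity checked per well.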

Assay [5] can be described thus: CEETOX_H295R_CORTIC: CeeTox H295R High-throughput Steroidogenesis Assay for Corticosterone (CORTIC) (AID 2283437).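 Also: corticosterone secreted into medium quantified by mass spectrometry.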 The following applies: actives raise or lower the signal. The gist of the method:
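Steps: seed H295R, adhere overnight; 10 uM forskolin 48 h; replace with chemical (0.1% DMSO) 48 h; extract medium with MTBE; quantify corticosterone by HPLC-MS/MS; score bidirectionally vs DMSO.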

The nature of assay [6]: CEETOX_H295R_DOC: CeeTox H295R High-throughput Steroidogenesis Assay for DOC (AID 2283439). The conditions noted are these: actives raise or lower the signal. The gist of the method: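 11-Deoxycorticosterone quantified in medium by MTBE extraction and HPLC-MS/MS after 48 h chemical exposure (0.1% DMSO) of forskolin-primed (10 uM, 48 h) H295R cells. Same-well MTT viability; data fitted bidirectionally against DMSO.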

The nature of assay [7]: CEETOX_H295R_ESTRADIOL: CeeTox H295R High-throughput Steroidogenesis Assay for Estradiol (AID 2283440).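 Also: estradiol secreted into medium quantified by LC-MS/MS after dansyl derivatisation.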 The conditions noted are these: actives raise or lower the signal. The gist of the method: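 H295R cells pre-stimulated 48 h with 10 uM forskolin, then exposed 48 h to chemical in 0.1% DMSO. Medium estradiol quantified by MTBE extraction, dansyl derivatisation and HPLC-MS/MS; bidirectional fit versus DMSO; MTT viability required >/=70%.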

Assay [8] can be described thus: CEETOX_H295R_ESTRONE: CeeTox H295R High-throughput Steroidogenesis Assay for Estrone (AID 2283441). The following applies: actives raise or lower the signal. In a few lines:
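Estrone secreted into medium quantified by LC-MS/MS after dansyl chloride derivatization, following 48 h chemical exposure (0.1% DMSO final) of forskolin-prestimulated (10 uM, 48 h) H295R cells; gain or loss fitted against DMSO; MTT viability in same wells.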

Assay [9] can be described thus: CEETOX_H295R_PROG: CeeTox H295R High-throughput Steroidogenesis Assay for Progesterone (PROG) (AID 2283442).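 As to AC50: human H295R adrenal cells primed with 10 µM forskolin before dosing.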 The conditions noted are these: actives raise or lower the signal. The gist of the method:
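H295R adrenal cells prestimulated 48 h with 10 uM forskolin, then exposed 48 h to test chemical in 0.1% DMSO. Progesterone in medium quantified by HPLC-MS/MS after MTBE extraction; viability checked by MTT in same wells.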

A short description of assay [10]: CEETOX_H295R_ANDR: CeeTox H295R High-throughput Steroidogenesis Assay for Androstenedione (ANDR) (AID 2283436). The conditions noted are these: actives raise or lower the signal. The gist of the method: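 Steroidogenesis in H295R adrenal cells after 48 h dosing; androstenedione quantified by LC-MS/MS, with DMSO as negative control and baseline for bidirectional curve fitting.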

Assay [11] is described as follows: CEETOX_H295R_TESTO: CeeTox H295R High-throughput Steroidogenesis Assay for Testosterone (TESTO) (AID 2283457).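 As to AC50: cells exposed to chemicals for 48 h before medium collection.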 The following applies: actives raise or lower the signal. The gist of the method:
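H295R adrenal cells, passage ≤10, exposed to chemicals for 48 h. Testosterone in medium measured by MTBE extraction and HPLC-MS/MS against a 7-point standard curve. Bidirectional fit versus DMSO; MTT viability checked in the same wells.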

The source made the active and inactive calls. The calls were made as follows, unless noted: active = hit-call score of the fitted dose curve at least 0.9, where 1 is the maximum; inactive = score below 0.9.

Peroxisome proliferator-activated receptor gamma (Homo sapiens), sequence (P37231 whole entry, looked up, the tested form may be a part): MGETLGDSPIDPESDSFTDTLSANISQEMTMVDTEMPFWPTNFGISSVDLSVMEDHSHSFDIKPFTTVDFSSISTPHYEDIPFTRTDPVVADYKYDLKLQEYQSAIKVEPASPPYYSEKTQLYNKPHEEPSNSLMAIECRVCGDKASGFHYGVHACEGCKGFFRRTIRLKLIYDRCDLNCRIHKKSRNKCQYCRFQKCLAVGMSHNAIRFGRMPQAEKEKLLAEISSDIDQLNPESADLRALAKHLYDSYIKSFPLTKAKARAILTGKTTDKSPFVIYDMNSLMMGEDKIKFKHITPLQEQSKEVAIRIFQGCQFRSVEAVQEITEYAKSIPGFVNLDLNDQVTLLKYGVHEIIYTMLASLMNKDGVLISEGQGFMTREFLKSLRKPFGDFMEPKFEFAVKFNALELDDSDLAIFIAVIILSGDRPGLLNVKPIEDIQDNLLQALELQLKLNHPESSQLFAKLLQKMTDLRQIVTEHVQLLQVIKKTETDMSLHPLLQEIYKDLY

Turning to `C[C@H]1O[C@@H](O[C@H]2[C@@H](O)C[C@H](O[C@H]3[C@@H](O)C[C@H](O[C@H]4CC[C@@]5(C)[C@H](CC[C@@H]6[C@@H]5C[C@@H](O)[C@]5(C)[C@@H](C7=CC(=O)OC7)CC[C@]65O)C4)O[C@@H]3C)O[C@@H]2C)C[C@H](O)[C@@H]1O`, the compound was called inactive in [1].

As for `CCc1ccc(O)cc1`, the result in [1] was inactive.

As to `CC(C)(C)CC(C)(C)c1ccc(OCCOCC[N+](C)(C)Cc2ccccc2)cc1`, the outcome in assay [2], in assay [3], in assay [4], in assay [5], in assay [6] and in [7] was inactive. Further, the result in [8] and in assay [9] was inactive.

For `CCCCCCCCN1CCCC1=O`, the outcome in assay [1], in [2], in assay [3], in [4], in assay [5] and in assay [6] was inactive. The result in assay [9] was inactive.

Take `CC=Cc1ccc(OCC)c(O)c1`: the call in [2], in assay [3], in [5] and in [6] was inactive. Also, the half-maximal activity concentration (AC50) (in general, the concentration at which the activity in the assay is half-maximal) in [4] is 11 µM (active); in assay [9] it was 20.7 µM (active).

As for `OCc1cccc(Oc2ccccc2)c1`, the result in assay [1], in assay [3] and in [9] was inactive. The AC50 in assay [4], in assay [10] and in assay [11] was 50 µM (active) in each case.

In the case of `Nc1ccc(N)c2c1C(=O)c1ccccc1C2=O`, the outcome in [1], in [3], in assay [10], in assay [5], in assay [9] and in [11] was inactive. The AC50 in assay [2] is 7.09 µM (active); in assay [4], 1.51 µM (active); in [6], 4.43 µM (active).

`O=C(CC(=O)c1ccccc1)c1ccccc1`: in assay [1], the outcome was inactive.
